sEH activator: increases human soluble epoxide hydrolase activity; purified human sEH enzymatic activity, activator screen; 91,000 tested, 0.04% active; activation, % at 2 µM; P34913; AID 717; in the data active = activation above about 37%
Cav32 inh: human Cav3.2 channel inhibition, primary screen | O95180 | Cav3.2-expressing cells, Fluo-4 calcium fluorescence FDSS; hits give low values | B-score at 10 µM | 100,000 tested, 4% active | AID 449739;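 active = single-dose well whose peak fluorescence ratio is a statistical outlier from its plate by either plate-standardised score or position-corrected B-score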
PostGolgi yeast: growth inhibition of a yeast mutant, post-Golgi transport screen; post-Golgi transport phenotypic cell assay; 98,000 tested, 0.9% active; AID 739; inhibition, % at 10 µM;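 note: yeast cells grown in 1536-well plates; yeast grown about 18 h at 30C before absorbance read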
sEH inh: blocks human soluble epoxide hydrolase activity; 91,000 tested, 0.34% active; P34913; AID 707; inhibition, % at 2 µM; recombinant human sEH enzymatic activity assay; in the data active = inhibition above about 80%
PostGolgi ctrl: yeast control strain growth, post-Golgi counter-screen; efflux-deficient yeast background strain, growth absorbance A615, 16 h; inhibition, % at 10 µM; 98,000 tested, 5% active; AID 738
Numbers without * were called inactive; / = not tested or not shown. Shown are actives, neighbours in structure and some others; about 7.8% of the full set was active somewhere. Cut-off read from the data, not from the text of the source, unless noted: active = inhibition above about 30%; inactive = the rest.

SMILES | sEH activator | Cav32 inh | PostGolgi yeast | sEH inh | PostGolgi ctrl
Clc1ccc(SCc2cc(Cl)nc(-c3ccccc3)n2)cc1 | / | -1.5 | / | / | /
CCc1nc(C)cn1S(=O)(=O)c1ccc(Cl)c(Cl)c1Cl | 2 | -3.6* | -1 | -4 | 17
CC(C)CC(NC(=O)c1ccc(Cl)cc1)C(=O)OCC(=O)c1ccc2c(c1)NC(=O)CO2 (stereo not given) | 1 | 0.92 | -14 | -3 | 32*
CCc1ccc2nc(NC(=O)CCCc3cccs3)sc2c1 | -9 | / | 1 | 10 | 1
O=C(CCCN1C(=O)c2ccccc2C1=O)Oc1ccc(F)cc1 | -13 | 0.6 | -6 | 8 | 38*
CSc1nc2ccccc2n1Cc1c(Cl)cccc1Cl | 3 | -3.7 | 5 | -2 | 34*
Cc1onc(-c2ccccc2Cl)c1C(=O)Nc1sc2c(c1C(N)=O)CCC(C)C2 (stereo not given) | -2 | / | / | 4 | /
CCOC(=O)C1=C(C)N2C(=C(C#N)[C@@H]1c1ccc(C(=O)OC)cc1)SC[C@@]2(O)C(C)(C)C | / | -5.8* | -7 | / | 5
On1onc2c3cc(-c4ccccc4)nc3ccc21 | 4 | / | 96* | -4 | 94*
O=C(NCCc1ccccc1)c1nc2c(nnn2Cc2ccccc2Cl)c(=O)[nH]1 | -4 | -3.6 | 3 | 7 | 7
O=C(CSc1nnc(-c2c[nH]c3ccccc23)o1)N(Cc1ccccc1)c1ccc(F)cc1 | 7 | -2.5 | -5 | -6 | 53*
O=C(CN1C(=O)C2CC=CCC2C1=O)Nc1nnc(SCc2c(Cl)cccc2Cl)s1 (stereo not given) | 8 | -0.1 | -5 | -10 | -1
Cc1cccc(N2CCN(C(=O)CCc3nc4ccccc4[nH]3)CC2C)c1 (stereo not given) | 2 | -0.48 | -2 | -4 | 2
COc1ccc(C2(CNC(=O)Cc3ccccc3)CCCC2)cc1OC | -1 | 0.7 | -1 | 1 | 10
O=C(c1cccc(-n2cnnn2)c1)N1CC=C(c2ccccc2)CC1 | -4 | -4.6* | 6 | 3 | 6
COc1ccc2nc(NC(=O)CN(C)S(=O)(=O)c3cccs3)sc2c1 | 15 | -1.2 | 22 | -18 | 5
CCN1CCCC1CNC(=O)C(=O)Nc1ccc(OC)cc1 (stereo not given) | 15 | 0.22 | -18 | -14 | 42*
CC1C/C(=C/c2cccn2C)C(=O)/C(=C/c2cccn2C)C1 (stereo not given) | -10 | -14* | 12 | 7 | 41*
Cc1nn2c(N3CCN(c4ccccn4)CC3)cc(C(C)C)nc2c1-c1ccccc1 | / | -3.2 | 41* | / | 99*
COc1cc(-c2nc(-c3ccc4c(c3)-c3ccccc3S4(=O)=O)c(-c3ccccc3)[nH]2)cc(OC)c1O | 1 | -1.4 | 2 | 0 | 23
COC(=O)[C@@]1(Cc2ccc(OC)cc2)[C@H]2c3cc(C(=O)N(C)C)n(CCSCCO)c3C[C@H]2CN1C(=O)c1ccccc1 | / | 0.28 | / | / | /
O=C(COC(=O)Cc1ccc(S(=O)(=O)N2CCCCC2)s1)Nc1ccc2c(c1)OCO2 | -13 | -0.066 | -3 | 12 | 36*
CCN1CCN(CCCNC(=O)C2c3ccccc3C(=O)N(C)C2c2ccc(OC)cc2)CC1 (stereo not given) | 4 | -5.6* | -12 | -5 | 5
Cc1oc2c(c1C(=O)c1ccc(Cl)cc1)C(=O)C(=O)c1ccccc1-2 | -8 | / | 45* | 12 | 58*
CCCNC(=O)c1cccc(C(F)(F)F)c1 | -9 | 0.41 | 3 | 10 | 5
SMILES | sEH activator | Cav32 inh | PostGolgi yeast | sEH inh | PostGolgi ctrl
Cc1nn(CCCC(=O)Nc2sc3c(c2C#N)CCC3)c(C)c1[N+](=O)[O-] | 4 | -0.62 | 1 | -2 | 5
C=C(C)COc1ccc(-c2[nH]ncc2-c2ccc(OC)c(OC)c2)c(O)c1 | -7 | -1.1 | -12 | 8 | 29
O=C(Nc1nc(-c2cccs2)cs1)c1ccc(S(=O)(=O)N2CCCCC2)cc1 | 2 | -6.1* | 18 | -4 | 41*
CSc1cccc(NC(=O)CN(Cc2ccc(Cl)cc2)S(C)(=O)=O)c1 | -6 | -3.4* | -9 | 2 | 8
CCOc1ccc(S(=O)(=O)NCc2ccccn2)cc1 | -7 | 0.2 | -11 | 8 | 30*
CCO[C@H]1OC(C(=O)N2CCOCC2)=C[C@@H](C2CC2)[C@@H]1CCCO | / | 0.3 | / | / | /
COCCn1nnnc1SCC(=O)N1CCCCC1 | 12 | 0.08 | 1 | -12 | 30*
COC(=O)C1=NN(c2ccc(C)cc2)C2(S1)SC(C(C)=O)=C(C)N2c1ccccc1 (stereo not given) | 25 | -3.1 | 7 | -22 | 19
